PubChem BioAssay (NCI)
This is part of a sample that, as a whole, favours compounds with a hit. Of some 83,000 tested, about 20% had one in any assay.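 Values shown are percent growth following 48 h exposure of cells in 96-well plates to a single concentration of compound; below 10 was considered active.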 Active and inactive are the calls of the source.

test system: HL-60(TB) leukemia; assay: NCI-60 one-dose screen, 48 h (100 = growth as untreated, 0 = no growth, -100 = all killed); conditions: 10 µM unless noted

SMILES | growth
CSc1nc2sc3cccc(Cl)c3n2c(=N)c1C#N | 91.8% (inactive)
CCCCNC(=O)NS(=O)(=O)c1ccc(N2N=C(c3ccc(C)cc3C)CC2c2ccc(N(C)C)cc2)cc1 (configuration not stated) | 14.4% (inactive)
O[C@H]1CO[C@H]2[C@@H]1OC[C@@H]2Oc1ccc(Nc2ccnc(Nc3ccc(O[C@H]4CO[C@H]5[C@@H]4OC[C@@H]5O)c(Cl)c3)n2)cc1Cl | -7.8% (active)
CC(=O)Oc1ccc(C)cc1C | 95% (inactive)
COCCCN=C(N)c1ccc(NC(=O)c2ccc(C(=O)Nc3ccc(C(N)=NCCCOC)cc3)cc2)cc1 | 71.3% (inactive)
N#Cc1nn(-c2cc(=O)[nH]c3ccc(Br)cc23)c(N)c1C#N | -11.2% (active)
COc1cc(/C=C2\CN(S(=O)(=O)c3ccc(C)cc3)C/C(=C\c3cc(CN4CCOCC4)c(O)c(OC)c3)C2=O)cc(CN2CCOCC2)c1O | -15.5% (active)
C/C(=N/N=C(N)N)c1ccc(Cl)cc1 | 171% (inactive)
CCCn1c(=O)[nH]c(N)c([C@H]2c3ccccc3Oc3[nH]c(=O)n(CCC)c(=O)c32)c1=O | 32.9% (inactive)
CC1CCN(Cc2ccc(NC(=O)c3cc4ccc5cccnc5c4[nH]3)cc2)CC1 | 11.5% (inactive)
CC(=O)Nc1cccc(NC(C)=O)n1 | 96.5% (inactive)
C[N+]1=C(/C=C/c2ccccc2Cl)C(C)(C)c2ccccc21 | 53.5% (inactive)
O=C(/C=C1\C(=O)N(Cc2ccc([N+](=O)[O-])cc2)c2ccccc21)c1ccc(OCCN2CCCCC2)cc1 | -50.6% (active)
COC(=O)/C(CCC=C(C)C)=C1\[C@@H](OC(C)=O)C[C@@]2(C)[C@H]1C[C@@H](O)[C@H]1[C@@]3(C)CC[C@H](NCCO)[C@@H](C)[C@@H]3CC[C@@]12C | 96.4% (inactive)
N=C(N)Sc1cccc[n+]1[O-] | 27.8% (inactive)
Nc1cc2c(cc1Cl)-c1ccc([N+](=O)[O-])cc1/C2=N\O | 89.5% (inactive)
Cc1ccccc1NC(=O)Cc1csc2[n+]1C(=O)/C(=C/c1ccc([N+](=O)[O-])cc1)S2 | 103% (inactive)
COc1ccc(CN2c3ccccc3Oc3ccccc32)cc1O | 15.6% (inactive)
COc1ccc2c(c1)nnc1c3cccnc3[nH]c21 | -31.4% (active)
COc1cc(/C=N/NC(=O)CCN2c3ccccc3Sc3ccccc32)cc(OC)c1OC | 77.9% (inactive)
CC(C)(C)c1ccc(S(=O)(=O)N[C@H]2CC[C@H]3[C@@H]4CCc5cc(O)c([N+](=O)[O-])cc5[C@H]4CC[C@]23C)cc1 | 60.7% (inactive)
COc1ccc(/C=C2\N=C(Nc3ccccc3)N(NC(=O)c3ccccn3)C2=O)cc1 | 97.7% (inactive)
CCCCC1COc2cccc3c2N1C=C/C3=C\C(=O)N(C)c1cccc(Cl)c1 (configuration not stated) | 98.7% (inactive)
Cc1ccsc1/C=C/C1=NCCCN1C | 126% (inactive)
NCCNc1nc2ccccc2c2c(=O)c3cccc(F)c3sc12 | 53% (inactive)
O=C(Nc1cccc([N+](=O)[O-])c1)c1cccc(C(=O)Nc2cccc([N+](=O)[O-])c2)c1 | 81% (inactive)
CCCn1c(=S)sc2c1nc(C)n1c(Nc3ccccc3)nnc21 | 45.3% (inactive)
